# Insulin prom inh: TRM-6 insulin promoter activity inhibition. 130,000 compounds, 0.9% hits. TRM-6 cells (human fetal islet line), insulin promoter-eGFP reporter, imaging; reporter expression induced with tamoxifen. inhibition, % at 2 µM;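 active means inhibition above the mean plus 3 SD, with well images judged a real hit on visual review, cut at about 60% in these data, passing the limit was not always enough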
# Measles CPE: protection of cells from measles virus | AID 841 | 140,000 compounds, 1.5% hits | protection (pct of control), % at 4 µM | Measles virus-infected cells, CPE protection, absorbance; in the data active means protection mostly above about 24%, no sharp cut-off; inactive means mostly below about 26%
# ROMK mod: modulates human ROMK potassium channel activity | P48048 | Tet-inducible ROMK, thallium flux fluorescence; actives lie on both sides | B-score at 10 µM | 130,000 compounds, 2% hits | AID 1918;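 active means signal ratio slope over the read window, or its plate-corrected B-score, at least 3 SD from the plate mean, either direction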;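 further: B-score of the F/F0 ratio slope over 7 to 12 s after thallium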
# Target sequence (P48048 whole entry, looked up): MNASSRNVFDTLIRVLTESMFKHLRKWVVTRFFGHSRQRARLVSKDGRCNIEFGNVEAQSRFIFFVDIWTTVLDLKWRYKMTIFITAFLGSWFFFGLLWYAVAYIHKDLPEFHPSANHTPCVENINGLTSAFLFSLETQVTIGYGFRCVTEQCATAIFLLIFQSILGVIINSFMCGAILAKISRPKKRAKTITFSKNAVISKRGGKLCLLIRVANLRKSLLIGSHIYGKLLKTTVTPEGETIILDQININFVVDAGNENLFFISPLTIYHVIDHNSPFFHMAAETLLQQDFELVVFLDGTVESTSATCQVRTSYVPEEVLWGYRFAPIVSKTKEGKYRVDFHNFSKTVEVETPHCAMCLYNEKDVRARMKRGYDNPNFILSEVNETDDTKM
# sdo1 growth: compounds rescuing growth of sdo1-depleted yeast, bone marrow failure model; AID 817; S. cerevisiae sdo1-depleted JHY4D growth rescue, OD600 30 h; hits give high values; pdr5 snq2 efflux-pump mutant strain; 140,000 compounds, 0.21% hits; z-score at 10 µM;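 active means z-score above 3 at both the 24 hr and the 30 hr optical density reads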;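 further: z-score against mean and SD of all compound wells on the same plate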
# An asterisk follows results filed as active; / = no result given. Most compounds without a hit are left out; they make up all but 3% or so of the library.
SMILES,Insulin prom inh,Measles CPE,ROMK mod,sdo1 growth
Cc1nn(C(=O)c2ccco2)c(C)c1Sc1ccc(Cl)cc1,/,28.0,0.422,0.42
O=C1C2C3C=CC(C3)C2C(=O)N1Cc1ccc(CN2C(=O)C3C4C=CC(C4)C3C2=O)cc1 (configuration not stated),21.4,37.7*,/,0.59
CN(CCOc1ccc(-c2ccn(S(=O)(=O)c3cccc4ccccc34)n2)cc1)c1ccccn1,-40.0,44.4*,/,0.15
O=c1c2ccccc2sn1-c1ccccc1,6.9,4.6,-1.67,-1.94
O=C(Nc1ccc2oc(Cc3ccc(Cl)cc3)nc2c1)c1cccnc1,52.0,1.8,/,-1.13
Cc1ccc(N2C(=O)CC(NNc3nc4ccccc4s3)C2=O)cc1 (configuration not stated),-7.1,47.8*,-0.0793,-0.03
CCOC(=O)c1c(NC(=O)C2C3C=CC(C3)C2C(=O)O)sc2c1CC(C)CC2 (configuration not stated),35.0,/,2.2,/
CCCCOc1ccc(Cc2n[nH]c(=S)n2N)cc1,-27.6,39.5*,0.132,-0.66
CCOC(=O)C1(CCc2ccccc2)CCN(C(=O)Cc2nonc2C)CC1,/,/,0.407,/
COc1ccccc1OCCC(=O)OCC(=O)c1c(N)n(C)c(=O)n(C)c1=O,/,/,0.0752,/
CCOC(=O)CCCn1ncn2c(cc3occc32)c1=O,-7.0,26.0,-0.483,0.5
O=C(Cc1ccc(F)cc1)Oc1ccc(C(=S)N2CCCC2)cc1,17.2,21.1,0.0345,0.09
COc1ccc(N2CCN(C(=O)c3ccc4ccccc4n3)CC2)cc1,-41.2,/,0.296,/
COc1ccc(/C=C/C(=O)Nc2cc(F)ccc2C)cc1S(=O)(=O)N1CCOCC1,0.0,/,-0.842,/
S=C(Nc1ccccc1)Nc1nc2ccccc2n1CCOc1ccccc1,8.3,25.9*,0.282,0.27
COc1ccc(CN2C3CCCC2CC(NC(=O)Nc2ccccc2)C3)cc1 (configuration not stated),81.2*,17.1,/,0.46
CCNc1nc(Cl)nc(NCCOc2ccc(C)cc2)n1,0.0,16.9,/,0.58
NC(=O)C1CCN(CC(=O)Nc2ccccc2N2CCOCC2)CC1,/,/,-0.715,/
CCOC(=O)C1=C(C)Nc2ccccc2N=C1NC(=O)c1ccc(Cl)c(S(=O)(=O)N2CCCC2)c1,/,/,0.11,/
CCCOc1ccc(C(C)=O)cc1CSCCC#N,25.6,40.0*,1.03,-0.32
CC1(C)CC(=O)C2=C(C1)NC(SCC(=O)Nc1ccccc1)=C(C#N)C2c1ccco1 (configuration not stated),-26.4,38.2*,-1.82,-0.7
COc1ccc(-c2nnc(SCc3ccccc3F)o2)cc1,86.7*,-0.2,/,-1.73
CS(=O)(=O)N1CCN(c2ncccn2)CC1,83.3*,5.0,/,0.19
O=C(NCC1COc2ccccc2O1)C1CCCN(S(=O)(=O)c2cccc3nsnc23)C1 (configuration not stated),38.5,-0.1,-2.46*,-0.24
CCCCCCn1nc(C(=O)OCC(=O)c2c(N)n(C)c(=O)n(C)c2=O)c2ccccc2c1=O,/,/,1.06,/
SMILES,Insulin prom inh,Measles CPE,ROMK mod,sdo1 growth
CCc1nnc(NC(=O)CSc2nnc(-c3ccc(OC)cc3)n2C)s1,18.4,7.2,-0.52,0.03
O=Nc1ccc(NOC(=O)c2ccccc2Br)cc1,-14.8,27.7*,-1.48,-1.27
O=C(Oc1ccccc1)c1cccc2cccnc12,-42.1,47.8*,0.628,1.75
CC(=O)NC1C(=O)N(CCc2ccccc2)c2ccc(Br)cc21 (configuration not stated),71.9*,16.3,-0.855,-0.1
Cc1cc(C)c(NC(=O)c2cc3c(nc4sccn43)s2)c(C)c1,9.1,28.0*,/,-0.84
O=C(NCCN1CCOCC1)c1cc2cc([N+](=O)[O-])ccc2s1,/,/,0.159,/
CCN(CC)CCCN1CC(O)=C(c2nc3ccccc3s2)C1=N,65.7*,4.5,-2.13,1.39
N#C/C(C(=O)N1CCOCC1)=C1/SC(Cc2ccccc2Cl)C(=O)N1c1ccccc1 (configuration not stated),-107.1,8.8,1.96,0.57
COc1cc(-c2nnc3sc(Cc4ccccc4)nn23)cc(OC)c1OC,/,2.5,-0.454,-1.11
COc1cc(NC(=O)Cc2ccccc2)cc(OC)c1,/,58.5*,-0.213,2.15
CCOC(Cn1ccc(=O)[nH]c1=O)OCC,/,/,-0.0132,/
COc1cccc(OCCCCCCN2CCOCC2)c1,-31.0,23.9,0.0585,-1.66
O=C1CNC(=O)/C1=C/c1ccc(O)cc1,-2.9,5.5,/,0.68
CCOC(=O)CCSc1nc(C)c2ccccc2n1,18.2,56.4*,-0.0167,0.22
COCCn1c(-c2cccc([N+](=O)[O-])c2)nc2c1c(=O)[nH]c(=O)n2Cc1ccccc1,37.0,27.2*,/,-0.25
COC(=O)c1sccc1NC(=O)CN(C)NS(=O)(=O)c1ccc(Cl)cc1,10.7,43.6*,/,-1.03
CC1(C)CC(=O)C2=C(C1)N(c1ccc(F)cc1)C(=O)C2(NC(=O)c1ccccc1)C(F)(F)F (configuration not stated),18.8,14.9,0.578,0.29
N#Cc1c(NC(=O)CCn2cnc3ccccc3c2=O)oc(-c2ccccc2)c1-c1ccccc1,75.0*,16.5,-1.4,-0.24
Cc1ccc(-c2cc(C)nc3ncnn23)cc1,/,46.7*,/,-0.67
COc1ccc(-n2c(=O)/c(=C\c3cccs3)s/c2=C(/C#N)C(=O)N2CCN(C)CC2)cc1,/,/,-0.0181,/
CC1(C)c2ssc(=S)c2-c2ccccc2N1C(=O)CSC1=NCCS1,58.3,37.5*,/,-1.45
O=C(c1ccco1)n1nc(-c2ccc(Cl)cc2)nc1NCc1ccco1,44.7,1.7,0.29,-0.74
Cc1nnc(N/N=C\c2ccc(-c3ccccc3[N+](=O)[O-])o2)n1N,28.6,2.3,-0.274,0.01
COc1ccccc1-c1nc(-c2ccncc2)no1,18.2,23.4,/,-0.98
O=C(CSc1nc2ccccc2[nH]1)Nc1c(F)c(F)c(F)c(F)c1F,-33.3,/,0.174,/
SMILES,Insulin prom inh,Measles CPE,ROMK mod,sdo1 growth
Cc1cc(C)cc(NC(=O)CSc2ccc(-c3cccs3)nn2)c1,/,40.8*,-0.967,-1.79
COc1ccccc1OCCCCN1CCN(c2ccccc2OC)CC1,28.6,2.5,/,0.55
COc1ccc(Cl)cc1N(CC(=O)Nc1ccccc1C(=O)NCc1ccco1)S(C)(=O)=O,-156.2,46.3*,/,-0.14
Cc1cc(C)nc(N2CCCC(C(=O)NCCc3ccccc3F)C2)n1 (configuration not stated),-13.3,43.3*,-0.0448,-0.69
CC(C)Sc1nnc([C@H](Cc2c[nH]c3ccccc23)NC(=O)OC(C)(C)C)o1,31.2,21.5,-0.713,-0.9
Cc1ccc(C2=Nc3ccccc3N=C(C(Cl)Cl)C2)cc1,82.3*,/,-0.641,/
CCOC(=O)C1=C(C)NC2=C(C(=O)C(C(=O)OCC)C(c3ccco3)C2)C1c1ccccn1 (configuration not stated),11.8,49.6*,0.915,-0.52
COCCOC(=O)c1[nH]c2c(c1C)C(=O)CC(c1cccs1)C2 (configuration not stated),-154.1,/,1.06,/
Cc1cc(C)n(C(=O)CN2C(=O)c3ccccc3C2=O)n1,/,6.7,0.0179,0.39
Cc1ccc(/C=C(\C#N)C(=O)Nc2ccccn2)o1,/,/,0.189,/
O=C(NC1CCCC1)c1sc(=S)n2c1[nH]c(=O)c1ccccc12,/,14.1,-1.42,-2
Cc1nc(CS(=O)(=O)c2ccccn2)sc1C(=O)NNC(=O)c1ccc(Cl)cc1,/,/,0.88,/
Cc1ccc(NC(=O)C2C(c3ccccc3)C=CC(c3ccccc3)C2C(=O)O)cc1 (configuration not stated),-5.7,27.1*,-0.29,-0.26
O=C(N/N=C/c1ccc2c(c1)OCO2)c1ccccn1,46.4,92.4*,/,0.65
COc1ccc(OCCC(=O)OCC(=O)Nc2cccc(Br)c2)cc1,-35.5,41.2*,/,0.93

# High-throughput results from PubChem BioAssay.
